Data from PubChem BioAssay (Tox21).
Several values for one entry are separate records, joined by “and”; a condition that tells them apart may be missing. Identical values can stand only once. Inconclusive results are not listed. A call without a number means that no potency is given here. Activity calls are given as the source filed them. Unless noted, calls follow the shape of the dose curve; as a rule, active = well fitted curve in the direction sought with a large enough effect in the repeat runs; inconclusive = weak or mixed curves; inactive = no such curve, though single readings can be large; an effect the other way counts as inactive or inconclusive.

Assays:
[1] = qHTS assay to test for compound auto fluorescence at 535 nm (green) in HEK293 cells (AID 720680)
[2] = qHTS assay to test for compound auto fluorescence at 460 nm (blue) in HEK293 cell free culture (AID 720681)
Summary of the method: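 Compounds were added to cell-free DMEM with 10% FBS and fluorescence read directly. The blue channel used 405 nm excitation and 460 nm emission, with triamterene as the reference fluorophore.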

[3] = qHTS assay to test for compound auto fluorescence at 535 nm (green) in HEK293 cell free culture (AID 720682)
Summary of the method: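 No cells present: wells hold DMEM supplemented with 10% FBS, into which compound or vehicle is pinned. Green emission is then recorded (485 nm excitation, 535 nm emission) and scaled to fluorescein.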

[4] = qHTS assay to test for compound auto fluorescence at 590 nm (red) in HEK293 cell free culture (AID 720683)
Summary of the method: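 Cell-free wells of DMEM with 10% FBS received compound, and intrinsic fluorescence was read at excitation/emission 540/590 nm. Values expressed as equivalence to Rose Bengal sodium.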

[5] = qHTS assay to test for compound auto fluorescence at 590 nm (red) in HepG2 cell free culture (AID 720684)
Summary of the method: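 Auto fluorescence equivalency versus Rose Bengal sodium, red channel Ex/Em 540/590 nm; compounds in cell-free MEM/10% FBS; DMSO vehicle control.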

[6] = qHTS assay to test for compound auto fluorescence at 460 nm (blue) in HepG2 cell free culture (AID 720685)
Summary of the method: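 Cell-free plates of MEM plus 10% FBS received 23 nL compound or DMSO vehicle; blue-channel (405/460 nm) intensity scored against triamterene as reference fluorophore.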

[7] = qHTS assay to test for compound auto fluorescence at 460 nm (blue) in HepG2 cells (AID 720687)
Summary of the method: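 HepG2 cells in MEM with 10% FBS, attached overnight at 37 C, were exposed to compound or DMSO for 1 hr at 37 C, 5% CO2. Blue fluorescence was read at 405/460 nm, with triamterene as reference fluorophore.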

[8] = target: Glucocorticoid receptor (Homo sapiens) (UniProt P04150); experiment: qHTS assay to identify small molecule antagonists of the glucocorticoid receptor (GR) signaling pathway (AID 720692; active = well fitted inhibition curve with a large enough effect in the signal ratio in the repeat runs, not every such curve was filed as active; the % refers to the signal ratio; also: potency is read from the fitted curve at half-maximal effect)
Summary of the method: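 Read-out: beta-lactamase FRET substrate fluorescence, 2 h at room temperature, in HeLa cells stably carrying a GRE-driven bla reporter. Compounds were co-incubated with 5 nM dexamethasone agonist (final) for 18 h at 37 C.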

[9] = qHTS assay for identifying genotoxic compounds that show differential cytotoxicity against isogenic chicken DT40 cell lines with known DNA damage response pathways - wild type cell line (AID 743012); also: nearly all actives have a fitted effect of over 60% in size; also: potency is read from the fitted curve at half-maximal effect
Summary of the method: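 CellTiter-Glo luminescence readout of viability in wild type DT40 cells after 40 h compound exposure at 37 C/5% CO2; 300 cells/well; reagent incubated 30 min at room temperature before reading.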

[10] = qHTS assay for identifying genotoxic compounds that show differential cytotoxicity against isogenic chicken DT40 cell lines with known DNA damage response pathways - Rev3 mutant cell line (AID 743014); also: nearly all actives have a fitted effect of over 55% in size; also: potency is read from the fitted curve at half-maximal effect
[11] = qHTS assay for identifying genotoxic compounds that show differential cytotoxicity against isogenic chicken DT40 cell lines with known DNA damage response pathways - Rad54/Ku70 mutant cell line (AID 743015); also: nearly all actives have a fitted effect of over 60% in size; also: potency is read from the fitted curve at half-maximal effect
[12] = qHTS assay to test for compound auto fluorescence at 535 nm (green) in HepG2 cell free culture (AID 720686)
[13] = target: Glucocorticoid receptor (Homo sapiens) (UniProt P04150); experiment: qHTS assay to identify small molecule agonists of the glucocorticoid receptor (GR) signaling pathway (AID 720691; active = well fitted activation curve with a large enough effect in the signal ratio in the repeat runs, not every such curve was filed as active; the % refers to the signal ratio); conditions: GR-bla HeLa, beta-lactamase reporter ratio, 18 h; activation: at 62.4 µM (top of the series)
Summary of the method: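 HeLa GR-bla reporter line; cells pre-incubated 4 h, compound in DMSO 18 h at 37 C; LiveBLAzer B/G FRET substrate 2 h RT; fluorescence intensity read-out.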

[14] = qHTS assay to identify small molecule antagonists of the glucocorticoid receptor (GR) signaling pathway - cell viability counter screen (AID 720693); also: nearly all actives have a fitted effect of over 55% in size; also: potency is read from the fitted curve at half-maximal effect
[15] = qHTS assay to identify small molecule antagonists of the androgen receptor (AR) signaling pathway - cell viability counter screen (AID 743033; also: nearly all actives have a fitted effect of over 45% in size)
[16] = qHTS assay to identify small molecule antagonists of the androgen receptor (AR) signaling pathway using the MDA cell line - cell viability counter screen (AID 743041; also: nearly all actives have a fitted effect of over 45% in size)
Summary of the method: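 Compound exposure lasted 16 h at 37C in MDA-kb2 AR-luc cells stimulated with R1881. Protease-based CellTiter-Fluor reagent was applied for the final 30 min and fluorescence measured.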

[17] = target: Androgen receptor (Homo sapiens) (UniProt P10275); experiment: qHTS assay to identify small molecule antagonists of the androgen receptor (AR) signaling pathway (AID 743035; active = well fitted inhibition curve with a large enough effect in the signal ratio in the repeat runs, not every such curve was filed as active; the % refers to the signal ratio; also: potency is read from the fitted curve at half-maximal effect)
Summary of the method: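 AR-bla HEK293 reporter cells; 4 h settle at 37C/5% CO2; compound + R1881 agonist, 16 h at 37C; LiveBLAzer B/G FRET substrate 2 h RT; fluorescence intensity read. qHTS format.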

[18] = target: Androgen receptor (Homo sapiens) (UniProt P10275); experiment: qHTS assay to identify small molecule agonists of the androgen receptor (AR) signaling pathway (AID 743036; active = well fitted activation curve with a large enough effect in the signal ratio in the repeat runs, with a control signal flat, not every such curve was filed as active; the % refers to the signal ratio)
Summary of the method: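 Quantitative HTS of the Tox21 10K library in HEK293 cells bearing a stably integrated UAS-controlled beta-lactamase reporter. Compound exposure lasted 16 h at 37C. Reporter activity was detected by FRET substrate fluorescence after 2 h at room temperature.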

[19] = target: Androgen receptor (Homo sapiens) (UniProt P10275); experiment: qHTS assay to identify small molecule agonists of the androgen receptor (AR) signaling pathway using the MDA cell line (AID 743040; also: nearly all actives have a fitted effect of over 20% in size)
Summary of the method: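 Testing was done with the MDA-kb2 AR-luc line, a human breast carcinoma stably transfected with MMTV-luciferase containing AR and GR response elements. Cells were exposed 16 h at 37C before ONE-Glo luminescence detection.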

[20] = target: Androgen receptor (Homo sapiens) (UniProt P10275); experiment: qHTS assay to identify small molecule antagonists of the androgen receptor (AR) signaling pathway using the MDA cell line (AID 743042; also: nearly all actives have a fitted effect of over 55% in size; also: potency is read from the fitted curve at half-maximal effect)
Summary of the method: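 MDA-kb2 breast carcinoma cells carrying MMTV-luciferase (AR/GR responsive) were co-treated with compounds and the agonist R1881 for 16 h at 37C. Inhibition read as ONE-Glo luminescence; CellTiter-Fluor fluorescence measured in parallel for cytotoxicity.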

Glucocorticoid receptor (Homo sapiens), sequence (P04150 whole entry, looked up): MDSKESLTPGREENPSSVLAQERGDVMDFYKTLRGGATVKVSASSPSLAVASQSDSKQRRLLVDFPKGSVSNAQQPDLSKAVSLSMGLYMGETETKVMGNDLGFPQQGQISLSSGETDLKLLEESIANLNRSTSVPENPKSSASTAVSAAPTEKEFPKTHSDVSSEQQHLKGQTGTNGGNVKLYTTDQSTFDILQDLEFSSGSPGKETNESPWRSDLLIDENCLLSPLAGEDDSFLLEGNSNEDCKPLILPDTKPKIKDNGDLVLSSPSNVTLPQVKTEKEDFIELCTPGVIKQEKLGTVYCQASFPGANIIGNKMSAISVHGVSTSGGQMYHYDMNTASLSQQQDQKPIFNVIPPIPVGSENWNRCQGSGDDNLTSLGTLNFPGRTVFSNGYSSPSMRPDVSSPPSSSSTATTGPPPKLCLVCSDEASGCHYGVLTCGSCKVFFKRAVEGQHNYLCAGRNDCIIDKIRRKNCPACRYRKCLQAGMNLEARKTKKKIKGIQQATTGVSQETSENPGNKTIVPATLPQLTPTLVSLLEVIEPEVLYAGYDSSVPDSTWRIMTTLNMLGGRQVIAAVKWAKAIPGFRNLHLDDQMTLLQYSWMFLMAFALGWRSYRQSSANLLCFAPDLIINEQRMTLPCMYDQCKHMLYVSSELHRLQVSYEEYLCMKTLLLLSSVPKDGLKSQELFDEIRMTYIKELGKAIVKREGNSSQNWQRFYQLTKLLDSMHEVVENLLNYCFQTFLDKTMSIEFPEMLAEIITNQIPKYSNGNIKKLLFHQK
Androgen receptor (Homo sapiens), sequence (P10275 whole entry, looked up): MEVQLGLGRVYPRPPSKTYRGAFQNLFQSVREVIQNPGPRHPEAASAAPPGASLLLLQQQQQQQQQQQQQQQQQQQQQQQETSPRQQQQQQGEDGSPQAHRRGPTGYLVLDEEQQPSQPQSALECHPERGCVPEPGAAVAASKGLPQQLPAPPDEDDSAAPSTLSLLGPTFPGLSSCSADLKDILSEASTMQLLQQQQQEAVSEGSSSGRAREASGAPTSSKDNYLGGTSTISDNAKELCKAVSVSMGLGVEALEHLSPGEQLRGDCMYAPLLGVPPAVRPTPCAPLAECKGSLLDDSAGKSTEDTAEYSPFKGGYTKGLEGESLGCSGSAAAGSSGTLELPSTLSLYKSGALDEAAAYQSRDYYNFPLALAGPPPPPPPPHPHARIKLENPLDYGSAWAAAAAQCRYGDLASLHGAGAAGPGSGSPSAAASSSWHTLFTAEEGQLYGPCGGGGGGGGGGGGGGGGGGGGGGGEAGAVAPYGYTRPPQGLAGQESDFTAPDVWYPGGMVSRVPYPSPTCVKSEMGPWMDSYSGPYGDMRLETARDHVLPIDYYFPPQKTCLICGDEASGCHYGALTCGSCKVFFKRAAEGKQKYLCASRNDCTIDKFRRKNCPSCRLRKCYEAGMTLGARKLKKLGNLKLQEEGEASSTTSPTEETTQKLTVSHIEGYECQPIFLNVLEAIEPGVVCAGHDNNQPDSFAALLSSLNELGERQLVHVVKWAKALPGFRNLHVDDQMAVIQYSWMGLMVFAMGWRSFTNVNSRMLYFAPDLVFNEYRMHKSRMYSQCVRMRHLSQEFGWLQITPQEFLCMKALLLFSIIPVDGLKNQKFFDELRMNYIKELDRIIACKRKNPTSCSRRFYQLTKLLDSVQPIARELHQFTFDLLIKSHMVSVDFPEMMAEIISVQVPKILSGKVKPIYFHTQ

Structure (SMILES) | outcome [1] | Potency [2] | outcome [3] | outcome [4] | outcome [5] | Potency [6] | Potency [7] | Potency [8] | Potency [9] | Potency [10] | Potency [11] | Potency [12] | Potency [13] | Potency [14] | Potency [15] | Potency [16] | Potency [17] | Potency [18] | Potency [19] | Potency [20]
CNCCC=C1c2ccccc2CCc2ccccc21 | inactive | inactive | inactive | inactive | inactive | inactive | inactive | inactive | 6.68 µM (active) | 11.9 µM (active) | 11.9 µM (active) | – | – | – | – | – | – | – | – | –
NC(N)=NCc1cccc(I)c1 | inactive | inactive | inactive | inactive | inactive | – | inactive | inactive | 5.96 µM (active) and 8.41 µM (active) | 8.41 µM (active) and 11.9 µM (active) | 6.68 µM (active) and 7.5 µM (active) | inactive | inactive | inactive | inactive | – | – | – | – | –
C[C@H](Cc1ccc(O)c(O)c1)[C@@H](C)Cc1ccc(O)c(O)c1 | inactive | inactive | inactive | inactive | inactive | inactive | inactive | – | 10.6 µM (active) | 23.7 µM (active) | 10.6 µM (active) | – | inactive | – | inactive | inactive | – | – | – | –
CC(C)(O/N=C(\C(=O)N[C@@H]1C(=O)N2C(C(=O)[O-])=C(C[n+]3ccccc3)CS[C@H]12)c1csc(N)n1)C(=O)O | inactive | inactive | inactive | inactive | inactive | inactive | inactive | – | inactive | inactive | inactive | – | inactive | – | inactive | inactive | – | – | – | –
NC(=O)CC[C@@H]1NC(=O)[C@H](Cc2ccccc2)NC(=O)[C@H](Cc2ccc(O)cc2)NC(=O)[C@@H](N)CSSC[C@@H](C(=O)N2CCC[C@H]2C(=O)N[C@@H](CCCN=C(N)N)C(=O)NCC(N)=O)NC(=O)[C@H](CC(N)=O)NC1=O | inactive | inactive | inactive | inactive | inactive | inactive | – | – | – | inactive | inactive | – | – | inactive | inactive | inactive | – | – | – | –
O=C(O)[C@@H]1C[C@H](CP(=O)(O)O)CCN1 | inactive | inactive | inactive | inactive | inactive | inactive | inactive | inactive | – | inactive | inactive | – | inactive | inactive | inactive | inactive | inactive | inactive | inactive | inactive
CC[C@@H](C)[C@H](N)C(=O)O | inactive | inactive | inactive | inactive | inactive | – | inactive | inactive | – | inactive | inactive | inactive | inactive | inactive | inactive | inactive | – | – | – | –
N[C@H](CO)C(=O)O | inactive | inactive | inactive | inactive | inactive | – | inactive | – | inactive | – | inactive | – | inactive | inactive | inactive | inactive | – | – | – | –
COC(=O)C[C@](O)(CCCC(C)(C)O)C(=O)O[C@@H]1C(OC)=CC23CCCN2CCc2cc4c(cc2[C@H]13)OCO4 (stereo not given in full) | inactive | inactive | inactive | inactive | inactive | – | inactive | 0.169 µM (active) | 29.8 nM (active) and 23.7 nM (active) | 21.1 nM (active) and 26.6 nM (active) | 0.0237 µM (active) | inactive | – | 1.2 µM (active) and 1.07 µM (active) | – | – | 75.6 nM (active) and 67.4 nM (active) | – | inactive | 0.0211 µM (active)
O=P(O)(O)CP(=O)(O)O | inactive | inactive | inactive | inactive | inactive | – | inactive | – | inactive | – | inactive | inactive | inactive | inactive | inactive | inactive | inactive | inactive | inactive | inactive
CC1(C)S[C@@H]2[C@H](N3C(=O)C(c4ccccc4)NC3(C)C)C(=O)N2[C@H]1C(=O)O (stereo not given in full) | inactive | inactive | inactive | inactive | inactive | – | inactive | – | inactive | – | inactive | inactive | – | inactive | inactive | inactive | – | – | – | –
N[C@@H](Cc1ccc(O)c(O)c1)C(=O)O | inactive | inactive | inactive | inactive | inactive | – | – | – | – | inactive | inactive | inactive | inactive | inactive | inactive | inactive | – | – | – | –
CS(=O)(=O)c1ccc([C@@H](O)[C@@H](COC(=O)CN)NC(=O)C(Cl)Cl)cc1 | inactive | inactive | inactive | inactive | inactive | – | inactive | – | 5.96 µM (active) | 6.68 µM (active) | 7.5 µM (active) | inactive | – | inactive | inactive | inactive | – | – | – | –
